In all, about 5,600 compounds went through this assay and about 780 (14%) were called active. Another 3% or so got no clear call; they are omitted. Not all results are given here. A number with no mark means an inactive call.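 Rule for the calls: active = mean signal decrease across replicates above about 35% based on untreated-well scatter, with enough replicates individually passing (limit read from the data); inconclusive = no rule stated though some were filed; inactive = the rest.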
Assay: cytotoxicity in mouse NIH/3T3 fibroblasts, confirmation, cytotoxicity control for T. cruzi proliferation inhibitor project, cell-based, cherry-pick, single point (AID 651742);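 note: 0% = median of neutral control wells and 100% = median of positive control wells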
Details: NIH/3T3 viability, CellTiter-Glo ATP luminescence, 90 h; at 8.35 µM; active compounds read high

Row | SMILES | cytotoxicity (signal decrease)
1 | O=C(CN1CCOCC1)N1CCCCN2[C@@H](CO)[C@H](c3ccc(-c4ccccc4)cc3)[C@@H]2C1 | 8.85%
2 | C[C@@H]1CN([C@@H](C)CO)C(=O)c2cc(NC(=O)Nc3cccc4ccccc34)ccc2O[C@H]1CN(C)Cc1ccc(Cl)c(Cl)c1 | 35.5% (active)
3 | CC(=O)N1CC[C@@H]2[C@H](CO)Nc3ccc(C#Cc4ccccc4F)cc3[C@@H]21 | -0.01%
4 | C[C@@H]1CN([C@H](C)CO)S(=O)(=O)c2ccc(-c3cccc(C#N)c3)cc2O[C@@H]1CN(C)C(=O)Nc1ccccc1F | 45.7% (active)
5 | O=S(=O)(Cc1ccccc1)N1CCCCN2[C@@H](CO)[C@@H](c3ccc(-c4ccc(F)cc4)cc3)[C@@H]2C1 | 68.5% (active)
6 | N#C[C@@H]1[C@@H](c2ccc(C#Cc3cccc(F)c3)cc2)[C@@H](CO)N1C(=O)C1CCC1 | 29.1%
7 | C[C@H](CO)N1C[C@H](C)[C@H](CN(C)Cc2ccc(C(F)(F)F)cc2)Oc2ccc(NS(=O)(=O)c3ccc(Cl)cc3)cc2C1=O | 8.98%
8 | O=S(=O)(Cc1ccccc1)N1CCCCN2[C@@H](CO)[C@H](c3ccc(-c4cccnc4)cc3)[C@@H]2C1 | 5.7%
9 | C[C@@H]1CCCCO[C@H](CN(C)C(=O)NC2CCCCC2)[C@H](C)CN([C@H](C)CO)C(=O)c2cc(NC(=O)Nc3ccc(F)cc3)ccc2O1 | -12.7%
10 | COc1ccc(NC(=O)Nc2ccc3c(c2)C(=O)N([C@H](C)CO)C[C@@H](C)[C@H](CN(C)Cc2ccc(Cl)c(Cl)c2)OCCCC[C@@H](C)O3)cc1 | -14.8%
11 | C[C@@H]1CCCCO[C@@H](CN(C)CC2CC2)[C@H](C)CN([C@H](C)CO)C(=O)c2cc(NC(=O)C3CCCCC3)ccc2O1 | -17.8%
12 | C[C@@H]1CN([C@@H](C)CO)C(=O)c2cc(NC(=O)Nc3ccc4c(c3)OCO4)ccc2O[C@@H]1CN(C)Cc1ccc(Oc2ccccc2)cc1 | 22.6%
13 | C[C@H](CO)N1C[C@H](C)[C@@H](CN(C)S(=O)(=O)c2ccc(F)cc2)Oc2cc(C3=CCCC3)ccc2S1(=O)=O | 50.5% (active)
14 | C[C@H]1CCCCO[C@H](CN(C)Cc2ccccc2)[C@@H](C)CN([C@@H](C)CO)C(=O)c2cc(NC(=O)c3ccccc3)ccc2O1 | -15.3%
15 | C[C@@H]1CN([C@@H](C)CO)C(=O)c2cc(NC(=O)Nc3cccc4ccccc34)ccc2O[C@H]1CN(C)Cc1ccc(Oc2ccccc2)cc1 | 18.9%
16 | CC(C)NC(=O)Nc1ccc2c(c1)C(=O)N([C@@H](C)CO)C[C@H](C)[C@H](CN(C)S(=O)(=O)c1ccc(Cl)cc1)OCCCC[C@H](C)O2 | -22.1%
17 | O=C(C1CC1)N1CCCCN2[C@H](CO)[C@H](c3ccc(-c4cccc(F)c4)cc3)[C@H]2C1 | 2.61%
18 | C[C@@H]1CN([C@H](C)CO)C(=O)c2cc(NS(=O)(=O)c3cccs3)ccc2O[C@@H](C)CCCCO[C@H]1CN(C)Cc1ccc(C(F)(F)F)cc1 | 5.21%
19 | CC(C)CC#Cc1ccc2c(c1)O[C@H](CN(C)S(=O)(=O)c1cccc(F)c1)[C@@H](C)CN([C@@H](C)CO)S2(=O)=O | 14.5%
20 | C[C@H](CO)N1C[C@H](C)[C@@H](CN(C)C(=O)Nc2cc(F)ccc2F)Oc2cc(C#CC3CC3)ccc2S1(=O)=O | -4.87%

Row | SMILES | cytotoxicity (signal decrease)
21 | C[C@@H]1CCCCO[C@H](CN(C)C(=O)Nc2ccc(C(F)(F)F)cc2)[C@H](C)CN([C@H](C)CO)C(=O)c2cc(NC(=O)Nc3ccc(C(F)(F)F)cc3)ccc2O1 | -8.85%
22 | Cc1cccc(-c2ccc([C@@H]3[C@H](CO)N4CCCCN(C(=O)c5ccc6c(c5)OCO6)C[C@@H]34)cc2)c1 | 69.7% (active)
23 | C[C@H](CO)N1C[C@H](C)[C@H](CN(C)Cc2cccnc2)Oc2cc(C#CC3CCCC3)ccc2S1(=O)=O | 32%
24 | C[C@H](CO)N1C[C@H](C)[C@H](CN(C)Cc2ccc(-c3ccccc3)cc2)Oc2ccc(NC(=O)Nc3ccc(F)cc3)cc2CC1=O | 43.5% (active)
25 | C[C@H](CO)N1C[C@H](C)[C@H](CN(C)S(=O)(=O)c2ccccc2)Oc2ncc(-c3cccc(C(F)(F)F)c3)cc2C1=O | 33.1%
26 | C[C@H]1CN([C@@H](C)CO)C(=O)c2cc(NC(=O)Nc3ccc4c(c3)OCO4)ccc2O[C@@H]1CN(C)Cc1ccc(Oc2ccccc2)cc1 | 16%
27 | CCS(=O)(=O)N1CCCCN2[C@@H](CO)[C@@H](c3ccc(-c4ccccc4)cc3)[C@@H]2C1 | 18.2%
28 | C[C@@H]1CN([C@H](C)CO)S(=O)(=O)c2ccc(C#CC3CCCC3)cc2O[C@@H]1CN(C)C(=O)Cc1ccncc1 | 4.33%
29 | C[C@@H]1CN([C@H](C)CO)S(=O)(=O)c2ccc(-c3cccc(F)c3)cc2O[C@H]1CN(C)S(=O)(=O)c1ccc(F)cc1 | 54.4% (active)
30 | CN1c2ccc(-c3ccccc3)cc2[C@@H]2[C@@H](CCN2C(=O)c2ccncc2)[C@@H]1CO | 5.49%
31 | CCCC#Cc1ccc2c(c1)O[C@H](CN(C)C(=O)CC)[C@@H](C)CN([C@H](C)CO)S2(=O)=O | 17.5%
32 | C[C@@H]1CN([C@H](C)CO)C(=O)c2cc(C#CC3CCCCC3)cnc2O[C@@H]1CN(C)C(=O)NC1CCCC1 | 26.3%
33 | Cc1ccc(-c2ccc([C@H]3[C@H](CO)N4CCCCN(Cc5cncnc5)C[C@@H]34)cc2)cc1 | 20%
34 | COc1ccc(S(=O)(=O)N(C)C[C@H]2Oc3c(NC(=O)Nc4cccc5ccccc45)cccc3C(=O)N([C@@H](C)CO)C[C@H]2C)cc1 | 19.4%
35 | C[C@H](CO)N1C[C@H](C)[C@@H](CN(C)Cc2ccc(-c3ccccc3)cc2)Oc2ccc(NC(=O)CCC(F)(F)F)cc2CC1=O | 32.2%
36 | COc1ccccc1-c1ccc2c(c1)O[C@@H](CN(C)C)[C@H](C)CN([C@H](C)CO)S2(=O)=O | -9.91%
37 | C[C@@H]1CCCCO[C@H](CN(C)S(=O)(=O)c2cccs2)[C@H](C)CN([C@H](C)CO)C(=O)c2cc(NS(=O)(=O)c3ccc(F)cc3)ccc2O1 | -5.09%
38 | COCC(=O)N(C)C[C@@H]1Oc2ncc(C#Cc3ccccc3OC)cc2C(=O)N([C@@H](C)CO)C[C@H]1C | 1.95%
39 | C[C@@H]1CN([C@H](C)CO)S(=O)(=O)c2ccc(C#C[C@@H](C)O)cc2O[C@@H]1CN(C)Cc1ccc(-c2ccccc2)cc1 | 14.4%

Source: PubChem BioAssay AID651742 (Broad Institute, 2012)
